PubChem BioAssay AID504941 (Broad Institute, 2011)
About 170 (14%) of roughly 1,200 compounds were called active. How the calls were made is not given here. Not all results are given here. Results with a measured potency or affinity are listed apart.

experiment: twin-arginine translocation blockade, bacterial reporter – cherry-pick, set 2, plate reader, dose response (AID 504941); conditions: E. coli Tat transport reporter; series mostly up to 38 µM; activity change, negative = inhibition: at the top concentration

Activity change, negative = inhibition, inactive:
CC1CN(S(=O)(=O)c2ccc(C(=O)Nc3ccccc3F)cc2)CC(C)O1 (centres undefined) -8.54%, Cc1c(NC(=O)Nc2ccccc2)cccc1[N+](=O)[O-] -14%, Clc1ccc(C2[C@H]3CN(Cc4cccnc4)[C@H](c4ccccc4)C34CC2(c2ccccc2)C4)cn1 (some centres undefined) 10.2%, Cc1ccc(NC(=O)CCCc2nc3ccccc3s2)c(O)c1 -3.12%, Cc1cnc(C(=O)OCC(=O)Nc2sc3c(c2C#N)CCC3)cn1 4.32%, N#Cc1cn(CC(=O)N2CCCc3ccccc32)c2ccccc12 46.6%, COc1cc(S(=O)(=O)Nc2cc(C)cc(C)c2)ccc1F 3.51%, COc1ccc(OC2OC3COC(c4ccco4)OC3C(O)C2NC(C)=O)cc1 (centres undefined) 16.8%, Cc1ccc(C(=O)CN2/C(=C(\O)c3ccccc3)C(=O)c3ccccc3S2(=O)=O)c(C)c1 11.6%, CC(=O)c1c(C)[nH]c(C(=O)Nc2ccccc2N2CCOCC2)c1C 0.693%, Clc1ccccc1-c1nn2c(-c3ccncc3)nnc2s1 19.8%, COc1cccc(C(=O)NCCS(=O)(=O)NCc2ccccn2)c1 38.8%, O=C(O)CN1C(=O)CC(Cc2ccc(Cl)cc2)C1=O (centres undefined) 10.2%, Cc1c(N2C(=O)c3cccc4cccc(c34)C2=O)c(=O)n(-c2ccccc2)n1C 15.6%, CCOC(=O)c1c2c3c(c(Cl)ccc3[nH]c1=O)C(=O)c1ccccc1-2 23.7%, CCOC(=O)c1ccccc1-n1nnnc1C -44.4%, CCCCN1CC(COCc2ccccc2)Oc2cccc(N3CCCC3)c2S1(=O)=O (centres undefined) -13.8%, CC(=O)Nc1cccc(Oc2nc(C(F)(F)F)nc3ccccc23)c1 -40.1%, COc1ccc(NS(=O)(=O)c2cc(NC(=O)CCc3ccc(OC)c(OC)c3)ccc2N2CCOCC2)cc1 -12.1%, O=C(CNC1CCCCCC1)Nc1ccccc1N1CCCCC1 -20.1%, O=C(CNC1CCCCC1)Nc1cc(S(=O)(=O)N2CCOCC2)ccc1Cl -39.9%, COC(c1ccccc1)c1nnc(CCC(=O)N(C)C(C2CC2)C2CC2)o1 (centres undefined) 13.3%, CCOC(=O)C1(Cc2cccc(F)c2)CCN(C2CCOCC2)CC1 13.1%, COc1ccc(/C=N/Nc2ccccn2)cc1O -6.92%, C(=N\n1cncn1)/c1ccc(N2CCOCC2)cc1 5.88%, CC(NC(=O)c1ccc([N+](=O)[O-])cc1[N+](=O)[O-])c1ccc(-c2ccccc2)cc1 (centres undefined) 4%, CCOc1ccc(NC(=O)c2ccc(NC(=O)COC(=O)Cc3ccc(OC)cc3)cc2)cc1 9.01%, Cc1ccc(-n2nnnc2SCC(=O)Nc2ccc3c(c2)OCCO3)cc1C 35.1%, COC(=O)c1ccc(OC(=O)c2nn(C)cc2Cl)c(OC)c1 -31.2%, Cn1ncc(Cl)c1C(=O)NCc1ccc(Cl)cc1 7.63%, O=C(Cc1ccccc1Cl)c1ccccc1 11.6%, CCN(Cc1ccccc1)S(=O)(=O)c1c[nH]c(C(=O)OC)c1 -11.8%, O=C(O)Cn1cc(C(=S)N2CCOCC2)c2ccccc21 3.92%, CCCCc1ccc(N=N/C(C(=O)Nc2ccc(NC(C)=O)cc2OC)=C(/C)O)cc1 1.99%, CC(=O)NC(Cc1ccc(F)c(F)c1)C(=O)NC1CCN(c2c(Cc3ccccc3)c(C)nc3ncnn23)CC1 (centres undefined) 12.8%, O=C1CC(c2cc(-c3ccccc3)no2)C1 10.3%, CNC(=O)CNC(=O)Nc1ccc(C)cc1 22.2%, CCN(C[C@H]1N[C@@](Cc2ccccc2)(C(=O)OC)[C@H]2C(=O)N(C)C(=O)[C@@H]12)C(C)=O 1.98%, Cn1cc(CN2CCC(CO)(CCCc3ccccc3)CC2)c(-c2ccccc2)n1 12%, Cc1ccc(NC(=O)c2ccc(Oc3ncccn3)cc2)cc1 0.345%, Cc1cc(=O)[nH]c(SCC(=O)NCc2ccc3c(c2)OCO3)n1 -7.75%, CC(C)C(=O)Nc1ccc(Nc2ccccc2)cc1 9.17%, CCCCOc1ccc(NC(=O)c2cc(F)c(F)cc2Cl)cc1 8.26%, O=C(NCCc1ccccc1)c1n[nH]c2ccccc12 12%, O=C(Cn1nc(C(=O)O)c2ccccc2c1=O)NCc1ccco1 34%, CCc1ccc(C(C(=O)NC2CCCC2)N(CCOC)C(=O)CCC(=O)Nc2cc(C)on2)cc1 (centres undefined) 0.853%, Cc1nc(SCc2ccc(C(=O)O)cc2)c2c(C)c(C)sc2n1 9.12%, CN(C)CCCNC(=O)C(=O)NCC1CCCO1 (centres undefined) 21.6%, CCO[C@@H]1OC(C(=O)O)=C[C@H](C)[C@H]1CCCO 15.7%, CC(=O)Oc1ccc(C(=O)Cc2ccccn2)c(O)c1 -34.4%, CC(C)[C@@H](C(=O)N1CCNCC1)n1cc(CCO)nn1 15.8%, NS(=O)(=O)c1ccc(CCNc2nc(C(F)(F)F)nc3ccccc23)cc1 -18.2%, CCOC(=O)c1cnn(-c2cc(C)c3ccccc3n2)c1N 0.267%, CCSC(=O)NC12CC3CC(CC(C3)C1)C2 12%, Cc1ccc(C)n1-c1ccc(-c2ccnc(N)n2)cc1 -3.79%, O=[N+]([O-])c1cccc(N(CC(O)CN2CCCCC2)S(=O)(=O)c2ccccc2)c1 (centres undefined) -2.2%, C#CC(C)(CC)NC(=O)c1cc2cccc(CC=C)c2oc1=O (centres undefined) -4.26%, COc1ccc(S(=O)(=O)N2CCC(C(N)=O)CC2)cc1 -6.67%, CCOC(=O)c1c(NC(=O)CSc2n[nH]c(CNc3ccccc3)n2)sc(C)c1C -2.05%, C=CCN1C=C2C(=O)C(C)(OC(=O)c3ccc(OC)cc3)C(=O)C(c3ccco3)=C2C=C1CCCC (centres undefined) -17.3%, O=C(O)c1cccc(NC(=O)c2ccccc2)c1 7.3%, CC(C)N(c1ccccc1)c1ccc(NC(=O)COC(=O)CCN2C(=O)c3cccc([N+](=O)[O-])c3C2=O)cc1 -0.764%, O=C(CSc1ncnc2c1nnn2Cc1ccccc1F)NCC1CCCO1 (centres undefined) -22.2%, O=C(CSc1cn(CCNC(=O)c2c(F)cccc2F)c2ccccc12)NCC1CCCO1 (centres undefined) -4.72%, Cc1ccccc1OCC(=O)Nc1ccc(S(=O)(=O)Nc2onc(C)c2C)cc1 14.2%, O=C(/C=C/Nc1ccccc1Br)c1ccccn1 -9.87%, CC1(C)CC(NC(=O)c2ccc(-c3ccc([N+](=O)[O-])cc3)o2)CC(C)(C)N1 -19.5%, Cc1ccc(NC(=S)NC(=O)c2ccc(F)cc2)cc1S(=O)(=O)Nc1ccccc1Cl -2.37%, C[C@H]1CN([C@@H](C)CO)C(=O)c2cccc(NS(=O)(=O)c3ccc(F)cc3)c2O[C@H]1CN(C)Cc1ccc(Cl)c(Cl)c1 35.5%
